# Compound activity deposited in PubChem by National Center for Advancing Translational Sciences (NCATS).
# This is a sample that favours compounds with a hit; in the whole collection about 19% have one here.
# DT40 TDP1 CPT – qHTS for Inhibitors of human tyrosyl-DNA phosphodiesterase 1 (TDP1): qHTS in cells in presence of CPT; Potency, µM (doses to about 46.2 µM), without a hit: at the highest dose activity change, negative = growth inhibition, usual class: inhibitors; actives 12% (n = 420,000); chicken DT40 Tdp1-/-;hTDP1 cells + 20 nM CPT, ATP luminescence, 48 h; AID 686979, 2013; also: potency is read from the fitted curve at half-maximal effect; % is scaled to controls: 0 for no effect and ±100 for the full control effect; nearly all actives have a fitted effect of over 55% in size
#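 Chicken DT40 Tdp1-/- cells complemented with human TDP1, 400 cells/well, exposed to compounds plus 20 nM camptothecin for at least 48 h at 37 C; viability read as ATP content by CellTiter-Glo luminescence.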
# TGFb inhibitor – qHTS for Inhibitors of TGF-b; HepG2 CAGA-GFP TGF-b/SMAD3 reporter, GFP fluorescence, 18 h; TGF-beta stimulated, 500 pg/mL final; Potency, µM (highest dose often 46.1 µM), without a hit: at the top dose activity, negative = inhibition, usual class: inhibitors; actives 1.2% (n = 410,000); also: potency is read from the fitted curve at half-maximal effect; % is scaled to controls: 0 for no effect and ±100 for the full control effect; nearly all actives have a fitted effect of over 65% in size
#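 Read-out: total well GFP (ex488/em500-530) summed from mean per-cell fluorescence. Cells: HEPG2 CAGA-GFP, 1% FBS DMEM, 18 h at 37 degrees C with 500 pg/mL final TGF-beta. Unstimulated wells served as the full-inhibition control; stimulated DMSO wells = 0%.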
# IL1B secr inh – qHTS for Inhibitors of Inflammasome Signaling: IL-1-beta AlphaLISA Primary Screen; AID 743279, 2014; activity change, % at 57.5 µM; THP-1 LPS/ATP IL-1B secretion, AlphaLISA, 16 h; active compounds read low; actives 4.7% (n = 360,000); in the data active = activity change below about -50%; inconclusive = mostly about -30% to -49%; also: % is scaled to controls: 0 for no effect and ±100 for the full control effect
#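 THP-1 cells pretreated 1 hr with compounds (up to 57.5 uM final), then stimulated with LPS (250 ng/mL final) plus ATP (1.25 mM final); secreted IL-1B measured by AlphaLISA after 16 hr, decreased signal indicating inhibition.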
# ASM inhibitor – Inhibitors of Secretory Acid Sphingomyelinase (S-ASM): qHTS; placental ASM, HMU-PC fluorogenic substrate, 60 min; Sphingomyelin phosphodiesterase (Homo sapiens), P17405; AID 504937, 2011; Potency, µM (doses to about 57.5 µM), without a hit: at the top dose activity change, negative = inhibition, actives largely listed as inhibitors; actives 0.006% (n = 340,000); also: potency is read from the fitted curve at half-maximal effect
# Target sequence (P17405 47-631 limits assumed): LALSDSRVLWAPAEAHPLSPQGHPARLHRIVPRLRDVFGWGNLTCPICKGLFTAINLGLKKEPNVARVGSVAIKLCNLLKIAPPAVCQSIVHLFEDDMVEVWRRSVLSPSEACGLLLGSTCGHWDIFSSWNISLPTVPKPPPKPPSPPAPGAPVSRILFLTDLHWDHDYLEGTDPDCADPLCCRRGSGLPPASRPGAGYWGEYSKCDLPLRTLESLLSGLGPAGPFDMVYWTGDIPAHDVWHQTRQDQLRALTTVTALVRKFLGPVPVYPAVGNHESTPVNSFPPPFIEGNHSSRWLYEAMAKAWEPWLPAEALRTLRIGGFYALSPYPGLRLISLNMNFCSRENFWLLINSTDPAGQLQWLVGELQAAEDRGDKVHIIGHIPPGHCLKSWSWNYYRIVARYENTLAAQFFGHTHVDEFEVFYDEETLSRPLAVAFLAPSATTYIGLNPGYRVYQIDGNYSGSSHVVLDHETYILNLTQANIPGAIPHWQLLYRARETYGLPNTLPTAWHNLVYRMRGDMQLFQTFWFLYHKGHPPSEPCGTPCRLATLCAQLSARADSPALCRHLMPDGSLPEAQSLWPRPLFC
#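 Human placenta-derived ASM preincubated with compound 10 min at room temperature, then reacted with 9 uM (final) fluorogenic HMU-PC substrate for 60 min at 37 C. Stop solution raises pH to 10; fluorescence read at Ex 386/Em 447 nm.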
# HepG2 viability – qHTS for Inhibitors of TGF-b: Cytotox Counterscreen. Potency, µM (titrated, usually from 46.1 µM), without a hit: at the highest dose activity change, negative = cytotoxicity, hits mostly cytotoxic. actives 0.76% (n = 410,000). HepG2 CAGA-GFP viability, ATP luminescence, 18 h; also: potency is read from the fitted curve at half-maximal effect
#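 CellTiter-Glo luminescence gave cytotoxicity after 18 hours at 37 degrees C. The cells were HepG2 CAGA-GFP in 1% FBS DMEM, stimulated with 500 pg/mL TGF-beta after compound addition. %Activity was normalised to no-cell wells (complete cell-killing) and DMSO (no toxicity), and curves were fitted and classified.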
# DT40 TDP1 no CPT – qHTS for Inhibitors of human tyrosyl-DNA phosphodiesterase 1 (TDP1): qHTS in cells in absence of CPT | DT40 Tdp1-/- hTDP1 cells, no CPT, ATP luminescence, 48 h | AID 686978, 2013 | Potency, µM (series often up to 46.2 µM), without a hit: top-dose activity change, negative = growth inhibition, usual class: inhibitors | actives 15% (n = 420,000); also: potency is read from the fitted curve at half-maximal effect; % is scaled to controls: 0 for no effect and ±100 for the full control effect; nearly all actives have a fitted effect of over 55% in size
#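 Readout: luminescence from CellTiter-Glo after 30 min in the dark at RT. Cells: DT40 Tdp1-/- with stable hTDP1, 400/well. Exposure: compounds alone, ≥48 hr, 37 °C.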
# The depositor's hits bear a star; i = inactive; ? = inconclusive; · = no result given; [ ] = remark or other dose. Unless noted, calls follow the shape of the dose curve; as a rule, active = well fitted curve in the direction sought with a large enough effect; inconclusive = small, poorly fitted or top-dose-only effect, or another doubt; inactive = no such curve, though single readings can be large; an effect the other way counts as inactive or inconclusive.
SMILES,DT40 TDP1 CPT,TGFb inhibitor,IL1B secr inh,ASM inhibitor,HepG2 viability,DT40 TDP1 no CPT
COc1ccc(N(CC(=O)Nc2ccc3c(c2)OCO3)S(=O)(=O)c2ccccc2)c(OC)c1,21µM*,0%,-17,2%,-4%,18µM*
Cc1ccc(C)c(CN2C(=O)CSc3ccc(C(=O)NCc4ccc(F)cc4)cc32)c1,16µM*,5%,·,·,1%,?
O=C(c1cnn2c(C(F)(F)F)cc(-c3ccc4c(c3)OCO4)nc12)N1CCCCC1,?,-18%,?,140%,-26%,-23%
COc1ccc(Br)cc1C(=O)NC(=S)Nc1ccc(Cl)c(C(=O)O)c1,-18%,-6%,24,-3%,-19%,-24%
CCOCCNC(=O)c1ccccc1C(=O)NCCOCC,-1%,21%,-7,3%,18%,0%
NNC(=O)CNC(c1ccccc1)c1cc(Br)ccc1NC(=O)c1ccc(Br)cc1 (stereo unspecified),?,-17%,-63*,-1%,-29%,-19%
CCC1CCCCN1S(=O)(=O)c1ccc(C(=O)N(CCCN(C)C)c2nc3cc4c(cc3s2)OCO4)cc1 (stereo unspecified),16µM*,?,-80*,-5%,-48%,?
CC(C)CN1C(=O)c2ccc(C(=O)Nc3ccc(OCC(=O)O)cc3)cc2C1=O,-6%,-1%,-8,4%,5%,-1%
O=C(O)CNC(=S)N(Cc1ccco1)Cc1ccccc1Cl,-17%,-17%,16,6%,-1%,-5%
CCOC(=O)c1cccc(NC(=O)c2ccc3nc(CCc4ccccc4)oc3c2)c1,?,0%,·,·,-5%,?
Cc1ccc(NC(=O)NNC(=O)c2cc3ccccc3cc2O)cc1C,-4%,10%,9,6%,10%,5%
CCCCCC(=O)N1C[C@@H](n2cc(C3CC3)nn2)[C@H](O)C[C@@H]1c1ccccc1,?,-6%,-3,·,-11%,?
COc1ccc(CNC(=O)C(c2ccc(C)o2)N(C(=O)c2snc(C(N)=O)c2N)c2ccccc2OC)cc1 (stereo unspecified),?,6%,-6,i,1%,-21%
CC1CCN(CCc2nc3cc(NC(=O)C(C)C)ccc3n2C)CC1,-4%,-2%,-14,2%,3%,20%
C/C=C\C(=O)Nc1cccc(C2=NOC3(C2)C[C@@H](C(N)=O)N(C(=O)CC(c2ccccc2)c2ccccc2)C3)c1 (stereo partly specified),?,?,-23,-5%,5%,16µM*
O=C(CCCSc1nc2ccccc2c(=O)[nH]1)c1ccccc1,?,-13%,43,-1%,-7%,15µM*
O=Cc1c(-[n+]2ccccc2)nc([O-])n1-c1ccccc1,?,5%,16,5%,-9%,18µM*
CCc1cc(SC#N)ccc1N,-25%,7%,-102*,3%,-23%,?
C=CC[C@H](CC(=O)NCCO)C(=O)N[C@H](C)COC(=O)[C@@H](CC=C)Cc1ccc(F)cc1,?,3%,23,2%,1%,?
Cc1ccc(CSc2oc(-c3ccco3)nc2S(=O)(=O)c2ccc(Br)cc2)cc1,?,-2%,·,·,-6%,?
CC(C)NC(=O)c1cc2cc(Br)ccc2oc1=O,?,-6%,0,4%,-21%,23µM*
CCC1NC(=O)c2cc3ccccc3cc2-n2c1nc1cc(F)ccc1c2=O (stereo unspecified),-1%,9%,9,·,1%,?
CCOC(=O)Cn1nc(/C=C/c2ccccc2)ccc1=O,-19%,3%,-3,4%,8%,-16%
Cc1cc[n+](CC#N)cc1,-10%,-1%,·,·,-5%,2%
CC1CCN(S(=O)(=O)c2ccc(NC(=O)C3CSC4(C)CCC(=O)N34)cc2)CC1 (stereo unspecified),?,-15%,-6,·,-2%,10µM*
SMILES,DT40 TDP1 CPT,TGFb inhibitor,IL1B secr inh,ASM inhibitor,HepG2 viability,DT40 TDP1 no CPT
COc1ccc(-c2ccc3[nH]c4c(c3c2)CCN2C(=O)[C@@H]([C@H](C)O)[C@@H](N(C)C(=O)Nc3ccc(F)cc3)C[C@@H]42)cc1,?,?,?,·,-64%,12µM*
CN1CCOc2cc(S(=O)(=O)NCc3ccc(S(N)(=O)=O)cc3)ccc21,4%,-17%,i,1%,7%,-6%
CCOC(=O)/C(=C\c1cccnc1)C(=O)c1cc(C(C)=O)c(Nc2ccccc2)s1,2.1µM*,2.8µM*,-103*,-12%,-89%,1.8µM*
COc1cccc(NC(=O)c2ccc(NCCCN3CCC(C)CC3)c([N+](=O)[O-])c2)c1,?,-21%,-65*,-18%,-26%,16µM*
Cc1cc(C)cc(Cn2c3ccc(NC(=S)NCc4ccccc4F)cc3c(=O)n2C)c1,?,?,?,·,-20%,?
C(=NN=C(NN=Cc1cccs1)NN=Cc1cccs1)c1cccs1,5.2µM*,0%,-1,-21%,-32%,2.9µM*
CCOc1ccc(N(CC)C(=O)c2cc3c(s2)-c2ccc(Cl)cc2SC3)cc1,12µM*,?,·,·,-20%,?
CC1(c2ccccc2)NC(=O)N(CC(=O)N(CC(=O)Nc2ccccc2C(F)(F)F)Cc2ccco2)C1=O (stereo unspecified),-6%,-16%,-6,3%,-21%,-5%
COC(=O)c1ccc(OC(=O)CCS(=O)(=O)c2ccc(C)cc2)cc1,2%,-3%,7,2%,5%,11%
CCOc1ccccc1C(=O)NC1CC2CCCC(C1)N2C1CC1 (stereo unspecified),-26%,-6%,22,5%,-2%,-24%
O=C(c1cccc(-c2nnc(-c3ccccc3)o2)c1)N1CCCCC1,?,9%,0,-1%,0%,15µM*
CCON1C(=O)C2(CCCCC2)C(=O)C12C=CCCC2 (stereo unspecified),14%,-32%,13,1%,3%,-5%
Nc1nc2ccccc2n1S(=O)(=O)c1ccccc1,?,-19%,14,·,-19%,?
CCc1c(C)nc2c(-c3ccccc3)c(-c3ccccc3)[nH]n2c1=O,2.3µM*,-5%,13,24%,-4%,2.1µM*
